Reference: PubChem BioAssay (NCATS)
Inconclusive results are not listed. A number with no mark means an inactive call. The source made the active and inactive calls. The call rests on the fitted dose curve; in most records, active means well fitted inhibition curve with a large enough effect; inconclusive means small, poorly fitted or top-dose-only effect; inactive means flat fitted curve, though single readings scatter.

Experiments:
Assay in all cases: Cytotoxic Profiling of Annotated Libraries Using Quantitative High-Throughput Screening (AID 1296008); further: nearly all actives have a fitted effect of over 60% in size
Conditions in all cases: Five cell lines viability, CellTiter-Glo ATP luminescence, 48-72 h; max response: hits give low values
[1] = system: CRL-7250
Method in brief: (§1)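 Compounds were pin-transferred onto cells and incubated 48 or 72 hr at 37 degree Celsius, 95% humidity. CellTiter-Glo was added, plates sat 10 min at room temperature, then ATP-coupled luminescence was imaged as the viability read-out.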

[2] = system: HaCat
Method in brief: as §1

[3] = system: KB-3-1
Method in brief: as §1

[4] = system: NIH3T3
Method in brief: as §1
On the % scale 0 is the no-effect control and ±100 the full control effect; potency means the concentration at half of the fitted maximal effect.

## COc1ccccc1-c1ccc(-c2cn(C(=O)N3CCCCC3Cc3ccccc3)nn2)cc1 (centres undefined)
[1]
  outcome: inactive
[2]
  max response: -29.9%
[3]
  max response: 1.87%
[4]
  outcome: inactive

## O=C(C(Cc1cccc(C(F)(F)F)c1)NS(=O)(=O)c1cc(F)c2c(c1)CCNC2)N1CCCC1 (centres undefined)
[1]
  max response: -1.14%
[2]
  max response: -1.4%
[3]
  max response: -6.26%
[4]
  max response: 1.31%

## C/C=C(\C)C(=O)OC1C(C)C2(O)C(C=C(CO)CC3(O)C(=O)C(C)=CC32)C2C(C)(C)C12OC(=O)C(C)C (centres undefined)
[1]
  max response: -36%
[2]
  max response: -1.92%
[3]
  max response: -0.0958%
[4]
  max response: 1.03%

## Cc1ccc(CNc2ncnc3ccc(-c4ccc(CO)o4)cc23)o1
[1]
  max response: -10.7%
[2]
  Potency: 16.4 µM (active)
[3]
  max response: 8.1%
[4]
  max response: -6.8%

## O=C(O)CCc1nccc2c1[nH]c1ccccc12
[1]
  max response: -19.9%
[2]
  max response: 3.67%
[3]
  outcome: inactive
[4]
  max response: -2.87%

## C=CCCN1CCC2(CC1)CN(C(=O)c1c(F)cccc1F)c1ccc(Cl)cc12
[1]
  outcome: inactive
[2]
  max response: -0.627%
[3]
  outcome: inactive
[4]
  outcome: inactive

## CC1(CO)CC(O)[C@]2(C(=O)O)CCC34CC3(C=CC3[C@]5(C)C(CC[C@]34C)C(C)(CO)[C@@H](O)[C@H](O)[C@@H]5O)C2C1 (some centres undefined)
[1]
  max response: -11.7%
[2]
  max response: -0.72%
[3]
  outcome: inactive
[4]
  max response: -3.3%

## Nc1nc2c(s1)CCN(Cc1ccc(Cl)cc1)CC2
[1]
  outcome: inactive
[2]
  max response: -24.3%
[3]
  max response: 6.96%
[4]
  max response: 0.621%

## C[C@@H]1CC[C@]2(C(=O)O)CC[C@]3(C)C(=CCC4[C@@]5(C)CC[C@H](O)[C@](C)(C(=O)O)C5CC[C@]43C)C2[C@]1(C)O (some centres undefined)
[1]
  max response: -2.08%
[2]
  max response: 4.55%
[3]
  max response: 0.684%
[4]
  max response: -24.1%

## CC(=O)OC1C(=O)C2C3OCC4=C3[C@@](C)(CC[C@@H]4O)CC[C@]2(C)[C@H]1C(C)C (some centres undefined)
[1]
  max response: 0.411%
[2]
  max response: -13.7%
[3]
  max response: 4.67%
[4]
  max response: 1.97%

## O=C(NCCO)c1cccc(-c2cc(Nc3ccc(OC(F)(F)F)cc3)ncn2)c1
[1]
  max response: 0.504%
[2]
  max response: -14.2%
[3]
  max response: -22.2%
[4]
  max response: -22.6%

## C/C(=C\CO[C@@H]1O[C@H](CO[C@H]2OC[C@](O)(CO)[C@H]2O)[C@@H](O)[C@H](O)[C@H]1O)C(C)(C)O
[1]
  max response: -3.13%
[2]
  max response: -2.99%
[3]
  max response: 2.14%
[4]
  max response: 3.25%

## O=C(O)c1cccc(-c2ccc(-c3cn(C(=O)N4CCCCC4Cc4ccccc4)nn3)cc2)c1 (centres undefined)
[1]
  max response: 0.106%
[2]
  max response: -16.1%
[3]
  max response: 9.26%
[4]
  max response: -1.06%

## C=CC(C)(O)CC/C=C(/C)COC(=O)C(C)C1CCC(C)(C=C)O1 (centres undefined)
[1]
  max response: -27%
[2]
  max response: 3.72%
[3]
  max response: 8.61%
[4]
  max response: 0.167%

## CCn1nc(C2CCN(C(=O)CCO)CC2)nc1-c1cnc(N)c(-c2nnc(C(C)(C)C)o2)n1
[1]
  max response: -9.09%
[2]
  Potency: 3.66 µM (active)
[3]
  max response: 9.1%
[4]
  Potency: 8.2 µM (active)

## CO[C@H]1O[C@@H]2O[C@@]3(C)CCC4[C@H](C)CCC([C@H]1C)[C@]42OO3 (some centres undefined)
[1]
  outcome: inactive
[2]
  max response: -12.1%
[3]
  outcome: inactive
[4]
  outcome: inactive

## C=C1C(=O)O[C@@H]2/C=C(/C)[C@@H](OC(C)=O)C/C=C(\C)C[C@@H](OC(=O)/C(=C/CO)CO)[C@@H]12
[1]
  max response: 3.05%
[2]
  max response: -3.88%
[3]
  outcome: inactive
[4]
  max response: 0.581%

## CN(C)CC#CCCC(=O)C(O)(c1ccccc1)C1CCC1 (centres undefined)
[1]
  max response: 4.04%
[2]
  max response: 3%
[3]
  max response: 7.92%
[4]
  max response: -1.12%

## O=c1[nH]cnc2c([C@@H]3N[C@H](CO)[C@@H](O)[C@H]3O)c[nH]c12
[1]
  max response: -8.88%
[2]
  max response: -34.4%
[3]
  max response: 7.13%
[4]
  outcome: inactive

## O=C(c1ccc(F)cc1)N1CCCC(c2nc(-c3ccc(F)cc3)no2)C1 (centres undefined)
[1]
  max response: -19.5%
[2]
  max response: -5.25%
[3]
  max response: -21.6%
[4]
  max response: -12.8%

## C=C[C@](C)(O)CC[C@H]1C(C)=CC(=O)[C@H]2C(C)(C)CCC[C@]12C
[1]
  max response: -9.12%
[2]
  max response: 1.13%
[3]
  max response: -5.31%
[4]
  max response: 0.554%
